Each structure is given as a SMILES string. Several values for one entry are separate records, joined by “and”; a condition that tells them apart may be missing. Identical values can stand only once. Activity calls are given as the source filed them. How the source made its calls: active means hit-call score of the fitted dose curve at least 0.9, where 1 is the maximum; inactive means score below 0.9.

The values below come from PubChem BioAssay (EPA / NIEHS).

This assay can be described thus: BSK_3C_uPAR: BioMAP Diversity Plus: 3C Assay for Urokinase-type plasminogen activator receptor (uPAR) Biomarker Activity (AID 2282998). Particulars: BioMAP 3C HUVEC, uPAR biomarker ELISA; actives raise or lower the signal. As for the experimental part:
BSK_3C is a cell-based, multiplexed-readout assay that uses umbilical vein endothelium, a human vascular primary cell, with measurements taken at 24 hours after chemical dosing in a 96-well plate.BSK_3CAR is an assay component measured in the BSK_3C assay. It measures uPAR antibody related to regulation of gene expression using ELISA technology.Data from the assay component BSK_3CAR was analyzed into 1 assay endpoint. This assay endpoint, BSK_3CAR, was analyzed with bidirectional fitting relative to DMSO as the negative control and baseline of activity. Using a type of binding reporter, gain or loss-of-signal activity can be used to understand changes in the signaling as they relate to the gene PLAUR. Furthermore, this assay endpoint can be referred to as a primary readout, because this assay has produced multiple assay endpoints where this one serves a signaling function. To generalize the intended target to other relatable targets, this assay endpoint is annotated to the cytokine intended target family, where the subfamily is plasmogen activator.
The levels of cell surface (or secreted, indicated by the prefix "s") biomarker endpoints were measured by ELISA. Overt cytotoxicity to cells in confluent adherent cultures (all systems other than the BT system) was assessed by measuring total protein levels using sulforhodamine B (SRB) staining in parallel cultures at the time of biomarker measurements, indicated as SRB endpoints. For proliferation assays for adherent cell types, individual cell types are cultured at sub-confluence and relative cell numbers quantified by SRB staining at time points optimized for each system (48 h: 3C and CASM3C systems; 72 h: BT and HDF3CGF systems; 96 h: SAg system). SRB was performed by staining cells with 0.1% SRB after fixation with 10% TCA and reading wells at 560 nm.Viability and proliferation of PBMC (T cells) was quantified by Alamar Blue reduction for the SAg and BT systems. For PBMC viability (referred to as PBMC Cytotoxicity within the assay endpoint names), cells were plated (75,000/well in a 96-well plate) and then chemical samples added for 1 h before addition of activators, SEB and TSST-1 (20 ng/mL final concentration each). Cells were incubated for 90 h. Then, Alamar Blue (20 uL/well) (Invitrogen, Cat DAL1100) was added for 6 h, and the plates were read with a fluorescence microplate reader at 546/580 nm (excitation/emission). For PBMC proliferation, cells were plated and activated as above but incubated for only 16 h prior to addition of Alamar Blue. Plates were read after 6 h.
(In an ELISA, binding on a coated surface is turned into a signal by an enzyme label.)
As for `C=CCOC(Cn1ccnc1)c1ccc(Cl)cc1Cl` (stereo not given), the outcome was inactive. Regarding `C[C@]12C[C@H](O)[C@H]3[C@@H](CCC4=CC(=O)CC[C@@]43C)[C@@H]1CC[C@@H]2C(=O)CO`, the outcome was inactive. As a reminder, the AC50 is the midpoint of the concentration-response curve, whichever way the signal moves. `N#CSCSc1nc2ccccc2s1`: the AC50 was 2.04 µM (active) and 6.26 µM (active).

In the case of `CC(=O)S[C@@H]1CC2=CC(=O)CC[C@]2(C)[C@H]2CC[C@@]3(C)[C@@H](CC[C@@]34CCC(=O)O4)[C@H]12`, the AC50 was 27.8 µM (active).

In the case of `COC(=O)CSc1cc(N=c2sc(=O)n3n2CCCC3)c(F)cc1Cl`, the result was inactive. Regarding `CC(=O)[C@H]1CC[C@H]2[C@@H]3CCC4=CC(=O)CC[C@]4(C)[C@H]3CC[C@]12C`, the half-maximal activity concentration (AC50) is 5.32 µM (active). In the case of `CC(C)(C)[C@@H](O)[C@@H](Cc1ccc(Cl)cc1)n1cncn1`, the result was inactive.

For the compound `O=C(c1ccccc1)C1CCCCC1`, the outcome was inactive. With `COC(=O)c1c(Cl)nn(C)c1S(=O)(=O)NC(=O)Nc1nc(OC)cc(OC)n1`, the outcome was inactive. Consider `CCC(C)OC(=O)N1CCCCC1CCO` (stereo not given), for which the outcome was inactive. Same read-out and setting: next, `S=C(S)NCCNC(=S)S.[Mn+2].[S-]C([S-])=NCCN=C([S-])[S-].[Zn+2]`: “inactive”. Turning to `O=C(Nc1ccc([N+](=O)[O-])cc1Cl)c1cc(Cl)ccc1O`, the AC50 was 0.145 µM (active). With `CCOC(=O)[C@H](C)Oc1ccc(Oc2nc3ccc(Cl)cc3o2)cc1`, the result was inactive.

Regarding `CCCN(CCC)c1c([N+](=O)[O-])cc(C(F)(F)F)c(N)c1[N+](=O)[O-]`, the AC50 is 31.8 µM (active). In the case of `CCCCC(CC)CN1C(=O)C2C3C=CC(C3)C2C1=O` (stereo not given), the AC50 was 32.2 µM (active). `COC(=O)c1ccc(CNS(C)(=O)=O)cc1S(=O)(=O)NC(=O)Nc1nc(OC)cc(OC)n1`: the outcome was inactive. For the compound `COC(=O)c1ccccc1S(=O)(=O)NC(=O)Nc1nc(OC(F)F)cc(OC(F)F)n1`, the result was inactive. On the same count and under the same terms, the result for `COC(=O)c1ccc(I)cc1S(=O)(=O)NC(=O)Nc1nc(C)nc(OC)n1` reads “inactive”; that for `C[C@]12CC[C@@H]3c4ccc(O)cc4C[C@@H](CCCCCCCCCS(=O)CCCC(F)(F)C(F)(F)F)[C@H]3[C@@H]1CC[C@@H]2O` (stereo not given in full), “inactive”; that for `N[C@@H](Cc1cc(I)c(Oc2ccc(O)c(I)c2)c(I)c1)C(=O)O`, “inactive”.

Turning to `C#C[C@]1(O)CC[C@H]2[C@@H]3CCC4=CC(=O)CC[C@@H]4[C@H]3CC[C@@]21CC`, the outcome was inactive. `CCCCOC(=O)[C@@H](C)Oc1ccc(Oc2ccc(C(F)(F)F)cn2)cc1`: the outcome was inactive. For `CCSC(=O)N(CC(C)C)CC(C)C`, the result was inactive. Same read-out and setting: the result for `COc1c(Cl)ccc(Cl)c1C(=O)O` reads “inactive”.

For `COC(=O)c1cccc(C)c1S(=O)(=O)NC(=O)Nc1nc(OCC(F)(F)F)nc(N(C)C)n1`, the result was inactive. Take `OB(O)O`: the outcome was inactive. With `CCN(Cc1c(F)cccc1Cl)c1c([N+](=O)[O-])cc(C(F)(F)F)cc1[N+](=O)[O-]`, the AC50 was 12 µM (active). Take `CN(C)C(=O)Nc1ccc(Cl)c(Cl)c1`: the outcome was inactive. Consider `CCCCCCC(C)OC(=O)COc1nc(F)c(Cl)c(N)c1Cl` (stereo not given), for which the AC50 was 37.8 µM (active). Consider `CCNc1nc(N)nc(Cl)n1`, for which the result was inactive. In the case of `Oc1ccc(C(c2ccc(O)cc2)C(Cl)(Cl)Cl)cc1`, the AC50 was 31.5 µM (active).

With `CCN(CC)C(=O)c1cccc(C)c1`, the result was inactive. Turning to `CCCCOC(=O)C(C)Oc1ccc(Oc2ccc(C(F)(F)F)cn2)cc1` (stereo not given), the result was inactive. The same measure, in the same setting: next, `CCOC(=O)C(C)Oc1ccc(Oc2cnc3cc(Cl)ccc3n2)cc1` (stereo not given): “inactive”; `CCC(O)=C1C(=O)CC(C(=O)O)CC1=O` (stereo not given): “inactive”. In the case of `CC(C)(c1ccc(O)cc1)c1ccc(O)cc1`, the outcome was inactive. `CCOC(=O)COc1cc(-n2ncc(C(F)(F)F)c(C)c2=O)c(F)cc1Cl`: the outcome was inactive.

Take `CCCN(CCC)C(=O)SCC`: the outcome was inactive. Same read-out and setting: the result for `CC1(C)C(C=C(Cl)Cl)C1C(=O)OCc1cccc(Oc2ccccc2)c1` (stereo not given) reads “inactive”; that for `COC(=O)c1ccccc1C(=O)O`, “inactive”.
